Assays:
Settings in all cases: concentration: 1 μM, replicates: in singlicate; n = 1
BRSK1 = tested on: BRSK1
BRSK2 = tested on: BRSK2
BTK = tested on: BTK
BUB1 = tested on: BUB1
CAMK1B = tested on: CAMK1B
CAMK1D = tested on: CAMK1D
CAMK1G = tested on: CAMK1G
CAMK1 = tested on: CAMK1
CAMK2A = tested on: CAMK2A
CAMK2B = tested on: CAMK2B
CAMK2D = tested on: CAMK2D
CAMK2G = tested on: CAMK2G
CAMK4 = tested on: CAMK4
CAMKK1 = tested on: CAMKK1
CAMKK2 = tested on: CAMKK2
CASK = tested on: CASK
CDC2L1 = tested on: T1, CDC2L1
T1 construct: gene CDK11B

CDC2L2 = tested on: CDC2L2
CDC2L5 = tested on: T2, CDC2L5
T2 construct: gene CDK13

CDK11 = tested on: T3, CDK11
T3 construct: gene CDK19
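Also: KINOMEscan kinase panel screen.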

Row | SMILES | %Inh (BRSK1) [%] | %Inh (BRSK2) [%] | %Inh (BTK) [%] | %Inh (BUB1) [%] | %Inh (CAMK1B) [%] | %Inh (CAMK1D) [%] | %Inh (CAMK1G) [%] | %Inh (CAMK1) [%] | %Inh (CAMK2A) [%] | %Inh (CAMK2B) [%] | %Inh (CAMK2D) [%] | %Inh (CAMK2G) [%] | %Inh (CAMK4) [%] | %Inh (CAMKK1) [%] | %Inh (CAMKK2) [%] | %Inh (CASK) [%] | %Inh (CDC2L1) [%] | %Inh (CDC2L2) [%] | %Inh (CDC2L5) [%] | %Inh (CDK11) [%]
1 | OCCOCCn1ccc2ncnc(Nc3ccc(Oc4cccc(Cl)c4)c(Cl)c3)c21 | 0 | 33 | 0 | 0 | 0 | 0 | 0 | 0 | 0 | 0 | 0 | 0 | 0 | 0 | 0 | 0 | 0 | 0 | 0 | 0
2 | CC(=O)Nc1n[nH]c2ncc(-c3ccccc3)cc12 [SB-548492] | 21 | 0 | 0 | 0 | 0 | 18 | 0 | 35 | 4 | 0 | 0 | 17 | 0 | 0 | 4 | 0 | 0 | 14 | 21 | 0
3 | CC(C)(C)c1ccc(-n2cnc3c(N)ncnc32)cc1 [SKF-97263] | 18 | 0 | 0 | 18 | 12 | 9 | 0 | 10 | 0 | 0 | 2 | 0 | 0 | 0 | 0 | 12 | 0 | 0 | 0 | 10
4 | Fc1cccc(COc2ccc(Nc3ncnc4nn5ccccc5c34)cc2Cl)c1 [GW689066] | 0 | 0 | 15 | 49 | 15 | 21 | 0 | 19 | 0 | 0 | 0 | 10 | 0 | 5 | 0 | 0 | 0 | 0 | 0 | 2
5 | CS(=O)(=O)CCNCc1nc(-c2ccc3ncnc(Nc4ccc(OCc5cccc(F)c5)c(Cl)c4)c3c2)cs1.Cl [GW583340] | 0 | 0 | 0 | 0 | 6 | 15 | 2 | 20 | 0 | 0 | 23 | 22 | 0 | 0 | 28 | 0 | 11 | 25 | 0 | 12
6 | Cn1cc(-c2ccc3c(c2)CCN3C(=O)Cc2cccc(C(F)(F)F)c2)c2c(N)ncnc21 [GSK2606414] | 12 | 0 | 0 | 6 | 11 | 10 | 0 | 4 | 0 | 0 | 0 | 5 | 0 | 7 | 0 | 75 | 0 | 0 | 0 | 37
7 | Cn1ccc2ncnc(Nc3ccc(Oc4cccc(Cl)c4)c(Cl)c3)c21 | 13 | 0 | 0 | 12 | 0 | 11 | 5 | 22 | 9 | 0 | 5 | 8 | 0 | 11 | 9 | 9 | 22 | 5 | 13 | 5
8 | c1ccc(-c2ccc3c(-c4ccnc(Nc5ccc6c(c5)OCCO6)n4)cnn3n2)cc1 [GW818941] | 0 | 0 | 14 | 28 | 12 | 8 | 0 | 29 | 0 | 5 | 0 | 10 | 0 | 0 | 0 | 0 | 0 | 3 | 0 | 9
9 | C[C@@H]1CCN(C(=O)CO)C[C@@H]1N(C)c1ncnc2[nH]ccc12 | 13 | 0 | 0 | 0 | 29 | 0 | 0 | 0 | 0 | 0 | 0 | 13 | 20 | 4 | 11 | 0 | 0 | 0 | 0 | 6
